The text below walks through data of PubChem BioAssay (EPA / NIEHS).

In assay [1] the target is human Peroxisome Proliferator-activated Receptor alpha (PPARa), PPARA (gene 5465) (UniProt Q07869). Nature of the assay: ATG_PPARa_TRANS: Attagene TRANS-FACTORIAL HepG2 Assay for human Peroxisome Proliferator-activated Receptor alpha (PPARa) (AID 2283001). In short, it runs like this:
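HepG2 cells transiently transfected with multiplexed GAL4-UAS reporter units and chimeric NR-Gal4 constructs were dosed for 24 h. Reporter mRNA was measured by RT-PCR with fluorescent labelling and capillary electrophoresis; gain of signal fitted against DMSO.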

Assay [2] has as its target human Peroxisome Proliferator-activated Receptor delta (PPARd), PPARD (gene 5467) (UniProt Q03181). The assay is described as follows: ATG_PPARd_TRANS: Attagene TRANS-FACTORIAL HepG2 Assay for human Peroxisome Proliferator-activated Receptor delta (PPARd) (AID 2283002). In a few lines:
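HepG2 cells transiently transfected with multiplexed GAL4-UAS reporter units and exogenous chimeric NR-Gal4 proteins; 24 h compound exposure. Reporter mRNA measured by RT-PCR, 6-FAM labelling, HpaI digestion and capillary electrophoresis; gain of signal versus DMSO.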

In assay [3] the target is Retinoic acid receptor alpha (Homo sapiens) (UniProt P10276). The assay is described as follows: ATG_RARa_TRANS: Attagene TRANS-FACTORIAL HepG2 Assay for human Retinoic Acid Receptor alpha (RARa) (AID 2283005). In a few lines:
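HepG2 cells transiently transfected with multiple reporter units expressing chimeric RARα-GAL4 fusion, with GAL4-UAS-driven reporters. After 24 h compound exposure, reporter mRNA induction quantified by RT-PCR and capillary electrophoresis with fluorescent labeling; gain-of-signal fitted relative to DMSO control.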

Assay [4] deals with human Retinoic Acid Receptor gamma (RARg), RARG (gene 5916) (UniProt P13631). Nature of the assay: ATG_RARg_TRANS: Attagene TRANS-FACTORIAL HepG2 Assay for human Retinoic Acid Receptor gamma (RARg) (AID 2283009). In a few lines:
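HepG2, RARg-GAL4 TRANS system, 24 h exposure; reporter mRNA by RT-PCR + CE fluorescence; increase over DMSO.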

Assay [5] has as its target human RAR-related Orphan Receptor gamma (RORg), RORC (gene 6097) (UniProt P51449). The assay is described as follows: ATG_RORg_TRANS: Attagene TRANS-FACTORIAL HepG2 Assay for human RAR-related Orphan Receptor gamma (RORg) (AID 2283011). In short, it runs like this:
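Chimeric RORg-Gal4 transactivation in transfected HepG2; 24 h exposure; RT-PCR/capillary electrophoresis readout of reporter mRNA, DMSO baseline.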

In assay [6] the target is human Thyroid Receptor alpha (THRa1), THRA (gene 7067) (UniProt P10827). The assay is described as follows: ATG_THRa1_TRANS: Attagene TRANS-FACTORIAL HepG2 Assay for human Thyroid Receptor alpha (THRa1) (AID 2283014). In short, it runs like this:
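Measured here is mRNA from a GAL4-UAS reporter in transfected HepG2 cells carrying a Gal4-fused receptor, 24 h post-dose. DMSO served as negative control and baseline.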

A short description of assay [7]: BSK_4H_Eotaxin3: BioMAP Diversity Plus: 4H Assay for Eotaxin 3 Biomarker Activity (AID 2283000; active means hit-call score of the fitted dose curve at least 0.9, where 1 is the maximum; inactive means score below 0.9;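 further: CCL26 protein level quantified by ELISA in parallel with SRB cytotoxicity check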). The following applies: primary human endothelial cells (HUVEC); actives raise or lower the signal. In short, it runs like this: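 ELISA quantitation of CCL26 (Eotaxin-3) protein from chemically dosed human vascular endothelial cells at 24 h; increases and decreases both scored relative to DMSO-treated baseline.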

Read-out in assay [8]: Intercellular Adhesion Molecule 1 (ICAM1), ICAM1 (gene 3383)
Nature of the assay: BSK_3C_ICAM1: BioMAP Diversity Plus: 3C Assay for Intercellular Adhesion Molecule 1 (ICAM1) Biomarker Activity (AID 2283003; active means hit-call score of the fitted dose curve at least 0.9, where 1 is the maximum; inactive means score below 0.9). As to conditions: primary human endothelial cells (HUVEC); actives raise or lower the signal. In a few lines:
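Human vascular endothelial primary cells, 3C conditions, 24 h treatment. ICAM-1 by ELISA.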

Assay [9] is described as follows: BSK_3C_Proliferation: Cell Proliferation Assessment in the BioMAP Diversity Plus: 3C Assay (AID 2283006; active means hit-call score of the fitted dose curve at least 0.9, where 1 is the maximum; inactive means score below 0.9;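 further: potency may reflect either rise or fall in cell number versus DMSO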). The following applies: primary human endothelial cells (HUVEC). In a few lines: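 Proliferation of human vascular endothelial primary cells after 48 h dosing, quantified as SRB-stained protein at 560 nm relative to DMSO.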
Read-out in assay [10]: Interleukin-1 alpha (IL1a), IL1A (gene 3552)
The assay is described as follows: BSK_BE3C_IL1a: BioMAP Diversity Plus: BE3C Assay for Interleukin-1 alpha (IL1a) Biomarker Activity (AID 2283016; active means hit-call score of the fitted dose curve at least 0.9, where 1 is the maximum; inactive means score below 0.9). The following applies: primary human bronchial epithelial cells; actives raise or lower the signal. In a few lines: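 Cultures of primary human bronchial epithelial cells receive test chemical. After 24 h, IL-1a is quantified by ELISA, while parallel wells are fixed in TCA and SRB-stained for total protein. Changes in either direction are fitted relative to DMSO.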

Read-out in assay [11]: Monocyte Chemoattractant Protein-1 (MCP1), CCL2 (gene 6347)
Nature of the assay: BSK_3C_MCP1: BioMAP Diversity Plus: 3C Assay for Monocyte Chemoattractant Protein-1 (MCP1) Biomarker Activity (AID 2283017; active means hit-call score of the fitted dose curve at least 0.9, where 1 is the maximum; inactive means score below 0.9). As to conditions: primary human endothelial cells (HUVEC); actives raise or lower the signal. In short, it runs like this:
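Using human vascular primary endothelium, researchers measured MCP-1 by ELISA 24 h after treatment, with DMSO serving as negative control for bidirectional fitting.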

Read-out in assay [12]: Monocyte Chemoattractant Protein-1 (MCP1), CCL2 (gene 6347)
The assay is described as follows: BSK_4H_MCP1: BioMAP Diversity Plus: 4H Assay for Monocyte Chemoattractant Protein-1 (MCP1) Biomarker Activity (AID 2283018; active means hit-call score of the fitted dose curve at least 0.9, where 1 is the maximum; inactive means score below 0.9). The following applies: primary human endothelial cells (HUVEC); actives raise or lower the signal. In a few lines: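 Readout: MCP-1 ELISA on compound-treated HUVEC, sampled 24 h post-dosing. Baseline and negative control DMSO; bidirectional fit. Overt toxicity checked alongside by sulforhodamine B protein staining at time of biomarker measurement.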

Read-out in assay [13]: Human Leukocyte Antigen - DR isotype (HLADR), HLA-DRA (gene 3122)
The assay is described as follows: BSK_3C_HLADR: BioMAP Diversity Plus: 3C Assay for Human Leukocyte Antigen - DR isotype (HLADR) Biomarker Activity (AID 2283019; active means hit-call score of the fitted dose curve at least 0.9, where 1 is the maximum; inactive means score below 0.9;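 further: ELISA of cell-surface HLA-DR on HUVEC 24 h after dosing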). The following applies: primary human endothelial cells (HUVEC); actives raise or lower the signal. In short, it runs like this: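 Compound added to primary HUVEC cultures, 24 h incubation, then HLA-DR determined by ELISA; endpoint derived by bidirectional fitting relative to DMSO negative control.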

Read-out in assay [14]: Interleukin-8 (IL8), CXCL8 (gene 3576)
The assay is described as follows: BSK_3C_IL8: BioMAP Diversity Plus: 3C Assay for Interleukin-8 (IL8) Biomarker Activity (AID 2283020; active means hit-call score of the fitted dose curve at least 0.9, where 1 is the maximum; inactive means score below 0.9). As to conditions: primary human endothelial cells (HUVEC); actives raise or lower the signal. In a few lines: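 Human vascular endothelial cells (umbilical vein) in the 3C system; IL-8 level detected by ELISA at 24 h post-dose, with DMSO as baseline.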

Assay [15] addresses Peroxisome proliferator-activated receptor gamma (Homo sapiens) (UniProt P37231). Nature of the assay: ATG_PPARg_TRANS: Attagene TRANS-FACTORIAL HepG2 Assay for human Peroxisome Proliferator-activated Receptor-gamma (PPARg) (AID 2283007). In short, it runs like this: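 Twenty-four hours after chemical dosing of transiently transfected HepG2 cells, isolated RNA was converted to cDNA, reporter sequences amplified and 6-FAM-labelled, then HpaI-digested and analysed by capillary electrophoresis. Signal increase against DMSO was fitted.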

The target of assay [16] is Nuclear receptor subfamily 1 group I member 2 (Homo sapiens) (UniProt O75469). Nature of the assay: ATG_PXR_TRANS: Attagene TRANS-FACTORIAL HepG2 Assay for human Pregnane X Receptor (PXR) (AID 2283008). In short, it runs like this:
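HepG2 cells transiently transfected with multiple reporter units, here a PXR-GAL4 chimera driving a GAL4-UAS reporter; 24 h compound exposure. Reporter mRNA measured by RT-PCR, FAM labelling and capillary electrophoresis; gain of signal fitted against DMSO baseline.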

Assay [17] has as its target human Retinoid X Receptor beta (RXRb), RXRB (gene 6257) (UniProt P28702). The assay is described as follows: ATG_RXRb_TRANS: Attagene TRANS-FACTORIAL HepG2 Assay for human Retinoid X Receptor beta (RXRb) (AID 2283013). In short, it runs like this:
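Multiplexed TRANS reporter assay in HepG2; 24 h dosing; reporter mRNA by RT-PCR/CE fluorescence; gain-of-signal relative to DMSO.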

In assay [18] the target is human RAR-related Orphan Receptor beta (RORb), RORB (gene 6096) (UniProt Q92753). Nature of the assay: ATG_RORb_TRANS: Attagene TRANS-FACTORIAL HepG2 Assay for human RAR-related Orphan Receptor beta (RORb) (AID 2283010). In short, it runs like this: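 In this TRANS-format test, human HepG2 cells express chimeric NR-Gal4 fusion proteins driving GAL4-UAS reporters. After 24 h dosing, reporter transcripts are measured by fluorescent RT-PCR/capillary electrophoresis, with DMSO as negative control.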
Chain of human RAR-related Orphan Receptor beta (RORb), RORB (gene 6096) (Q92753 whole entry, looked up, the tested form may be a part): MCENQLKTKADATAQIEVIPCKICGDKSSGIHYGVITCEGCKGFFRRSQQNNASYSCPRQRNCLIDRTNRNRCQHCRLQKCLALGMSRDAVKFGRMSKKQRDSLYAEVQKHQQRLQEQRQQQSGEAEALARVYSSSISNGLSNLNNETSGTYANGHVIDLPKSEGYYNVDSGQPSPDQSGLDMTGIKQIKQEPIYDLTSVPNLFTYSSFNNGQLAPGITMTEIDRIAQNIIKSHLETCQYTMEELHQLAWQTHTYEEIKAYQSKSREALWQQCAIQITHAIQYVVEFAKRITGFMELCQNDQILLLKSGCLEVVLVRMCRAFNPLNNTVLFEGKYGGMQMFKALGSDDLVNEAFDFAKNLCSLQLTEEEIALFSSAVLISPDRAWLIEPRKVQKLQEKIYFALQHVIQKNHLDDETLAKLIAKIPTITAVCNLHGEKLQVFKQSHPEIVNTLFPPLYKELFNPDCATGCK

Assay [19] addresses Retinoic acid receptor RXR-alpha (Homo sapiens) (UniProt P19793). Nature of the assay: ATG_RXRa_TRANS: Attagene TRANS-FACTORIAL HepG2 Assay for human Retinoid X Receptor alpha (RXRa) (AID 2283012). In short, it runs like this:
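Cells (HepG2) carried transiently transfected GAL4-responsive reporter units. Following a 24 h chemical incubation, reporter mRNA induction was read via RT-PCR fragment analysis; DMSO served as negative control and baseline.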

In general, AC50 refers to the midpoint of the concentration-response curve, whichever way the signal moves.

“And” between values parts separate entries of the source, which are not always exact repeats. Equal values may be shown once. Records with an inconclusive call do not appear. The source made the active and inactive calls. How the source made its calls, unless noted: active means hit-call score of the fitted dose curve at least 0.9, where 1 is the maximum; inconclusive means response in the unintended direction; inactive means score below 0.9.

Chain of Nuclear receptor subfamily 1 group I member 2 (Homo sapiens) (O75469 whole entry, looked up, the tested form may be a part): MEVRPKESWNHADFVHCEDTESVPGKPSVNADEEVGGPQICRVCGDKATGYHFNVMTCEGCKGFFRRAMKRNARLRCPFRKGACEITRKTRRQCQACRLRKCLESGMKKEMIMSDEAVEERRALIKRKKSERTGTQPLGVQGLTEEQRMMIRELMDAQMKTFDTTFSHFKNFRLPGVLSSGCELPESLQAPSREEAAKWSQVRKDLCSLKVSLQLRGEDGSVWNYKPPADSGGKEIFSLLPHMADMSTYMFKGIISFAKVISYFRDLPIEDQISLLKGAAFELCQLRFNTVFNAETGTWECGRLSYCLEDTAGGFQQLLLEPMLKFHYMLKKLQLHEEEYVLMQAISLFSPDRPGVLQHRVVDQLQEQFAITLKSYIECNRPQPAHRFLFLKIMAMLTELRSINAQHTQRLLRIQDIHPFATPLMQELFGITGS
Chain of human Retinoid X Receptor beta (RXRb), RXRB (gene 6257) (P28702 whole entry, looked up): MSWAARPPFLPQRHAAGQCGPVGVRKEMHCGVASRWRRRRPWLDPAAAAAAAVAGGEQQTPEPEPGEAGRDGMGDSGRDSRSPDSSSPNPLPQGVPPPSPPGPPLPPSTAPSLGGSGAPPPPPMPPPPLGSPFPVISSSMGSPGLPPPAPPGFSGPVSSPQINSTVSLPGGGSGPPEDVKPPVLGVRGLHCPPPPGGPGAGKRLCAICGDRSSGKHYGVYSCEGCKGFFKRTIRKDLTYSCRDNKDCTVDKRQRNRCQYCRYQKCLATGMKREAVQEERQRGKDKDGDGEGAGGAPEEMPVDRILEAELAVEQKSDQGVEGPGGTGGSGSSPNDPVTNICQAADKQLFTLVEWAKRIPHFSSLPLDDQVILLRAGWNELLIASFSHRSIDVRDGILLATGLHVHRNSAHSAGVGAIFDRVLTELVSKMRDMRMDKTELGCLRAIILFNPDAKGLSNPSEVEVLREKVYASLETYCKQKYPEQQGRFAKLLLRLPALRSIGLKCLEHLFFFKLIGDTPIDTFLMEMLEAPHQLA
Chain of human Peroxisome Proliferator-activated Receptor delta (PPARd), PPARD (gene 5467) (Q03181 whole entry, looked up, the tested form may be a part): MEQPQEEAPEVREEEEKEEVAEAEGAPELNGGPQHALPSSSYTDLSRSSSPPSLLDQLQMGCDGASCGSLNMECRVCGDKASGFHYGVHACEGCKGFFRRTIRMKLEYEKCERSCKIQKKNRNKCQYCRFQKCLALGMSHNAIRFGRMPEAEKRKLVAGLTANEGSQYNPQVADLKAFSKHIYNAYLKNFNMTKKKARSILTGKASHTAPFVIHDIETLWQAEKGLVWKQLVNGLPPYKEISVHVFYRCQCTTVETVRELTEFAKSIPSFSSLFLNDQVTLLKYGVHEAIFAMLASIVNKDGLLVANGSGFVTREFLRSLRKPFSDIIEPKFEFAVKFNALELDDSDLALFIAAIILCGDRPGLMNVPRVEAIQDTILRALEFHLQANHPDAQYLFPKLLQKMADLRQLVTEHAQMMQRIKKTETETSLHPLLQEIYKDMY
Chain of human Retinoic Acid Receptor gamma (RARg), RARG (gene 5916) (P13631 whole entry, looked up, the tested form may be a part): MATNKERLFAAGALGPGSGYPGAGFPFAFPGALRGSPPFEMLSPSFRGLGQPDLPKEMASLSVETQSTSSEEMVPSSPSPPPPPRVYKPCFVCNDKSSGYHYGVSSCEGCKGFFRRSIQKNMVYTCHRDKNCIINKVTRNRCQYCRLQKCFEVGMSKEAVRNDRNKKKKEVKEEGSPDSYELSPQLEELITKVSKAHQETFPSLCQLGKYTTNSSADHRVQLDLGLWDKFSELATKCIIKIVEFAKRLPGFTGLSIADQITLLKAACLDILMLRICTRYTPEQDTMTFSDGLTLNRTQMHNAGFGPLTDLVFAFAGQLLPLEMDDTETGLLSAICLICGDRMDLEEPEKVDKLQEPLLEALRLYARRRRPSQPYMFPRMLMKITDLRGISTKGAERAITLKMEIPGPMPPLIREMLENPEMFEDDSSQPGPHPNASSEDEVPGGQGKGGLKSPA
Chain of human Thyroid Receptor alpha (THRa1), THRA (gene 7067) (P10827 whole entry, looked up, the tested form may be a part): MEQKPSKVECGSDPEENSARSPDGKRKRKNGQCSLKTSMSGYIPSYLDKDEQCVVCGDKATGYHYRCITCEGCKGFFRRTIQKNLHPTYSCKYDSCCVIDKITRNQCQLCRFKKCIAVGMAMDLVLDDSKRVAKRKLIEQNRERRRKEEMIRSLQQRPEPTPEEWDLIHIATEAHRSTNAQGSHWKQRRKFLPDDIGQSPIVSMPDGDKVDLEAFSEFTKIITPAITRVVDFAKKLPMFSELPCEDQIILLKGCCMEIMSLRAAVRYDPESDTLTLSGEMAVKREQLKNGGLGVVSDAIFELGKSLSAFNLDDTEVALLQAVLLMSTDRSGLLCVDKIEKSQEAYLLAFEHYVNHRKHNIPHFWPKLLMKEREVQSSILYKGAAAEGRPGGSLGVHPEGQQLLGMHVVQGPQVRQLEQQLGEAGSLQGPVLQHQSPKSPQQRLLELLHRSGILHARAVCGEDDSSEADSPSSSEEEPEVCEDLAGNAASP
Chain of Retinoic acid receptor RXR-alpha (Homo sapiens) (P19793 whole entry, looked up, the tested form may be a part): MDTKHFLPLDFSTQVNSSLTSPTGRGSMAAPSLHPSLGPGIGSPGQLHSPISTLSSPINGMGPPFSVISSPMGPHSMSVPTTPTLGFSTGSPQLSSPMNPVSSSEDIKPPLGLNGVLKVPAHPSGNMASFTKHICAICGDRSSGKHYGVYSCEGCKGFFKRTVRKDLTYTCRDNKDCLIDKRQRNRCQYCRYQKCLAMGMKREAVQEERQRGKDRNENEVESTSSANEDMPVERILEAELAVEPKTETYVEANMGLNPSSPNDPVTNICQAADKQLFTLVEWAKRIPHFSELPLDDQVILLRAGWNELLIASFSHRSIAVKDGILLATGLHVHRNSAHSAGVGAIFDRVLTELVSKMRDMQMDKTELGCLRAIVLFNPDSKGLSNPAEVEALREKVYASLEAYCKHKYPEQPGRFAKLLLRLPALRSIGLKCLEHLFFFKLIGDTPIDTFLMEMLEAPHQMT
Chain of Peroxisome proliferator-activated receptor gamma (Homo sapiens) (P37231 whole entry, looked up): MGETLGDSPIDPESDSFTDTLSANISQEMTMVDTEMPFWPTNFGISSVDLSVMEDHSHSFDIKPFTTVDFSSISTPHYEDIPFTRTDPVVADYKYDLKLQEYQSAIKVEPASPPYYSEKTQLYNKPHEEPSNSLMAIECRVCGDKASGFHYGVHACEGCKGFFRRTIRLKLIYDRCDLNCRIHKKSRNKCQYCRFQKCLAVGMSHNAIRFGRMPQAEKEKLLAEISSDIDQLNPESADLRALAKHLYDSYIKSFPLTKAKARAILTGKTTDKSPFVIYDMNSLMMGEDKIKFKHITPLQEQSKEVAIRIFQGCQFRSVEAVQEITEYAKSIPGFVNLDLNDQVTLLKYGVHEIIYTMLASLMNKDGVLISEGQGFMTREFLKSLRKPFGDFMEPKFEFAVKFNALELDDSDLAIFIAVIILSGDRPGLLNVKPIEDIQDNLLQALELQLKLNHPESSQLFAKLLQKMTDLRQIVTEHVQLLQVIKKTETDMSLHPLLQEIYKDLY
Chain of human Peroxisome Proliferator-activated Receptor alpha (PPARa), PPARA (gene 5465) (Q07869 whole entry, looked up, the tested form may be a part): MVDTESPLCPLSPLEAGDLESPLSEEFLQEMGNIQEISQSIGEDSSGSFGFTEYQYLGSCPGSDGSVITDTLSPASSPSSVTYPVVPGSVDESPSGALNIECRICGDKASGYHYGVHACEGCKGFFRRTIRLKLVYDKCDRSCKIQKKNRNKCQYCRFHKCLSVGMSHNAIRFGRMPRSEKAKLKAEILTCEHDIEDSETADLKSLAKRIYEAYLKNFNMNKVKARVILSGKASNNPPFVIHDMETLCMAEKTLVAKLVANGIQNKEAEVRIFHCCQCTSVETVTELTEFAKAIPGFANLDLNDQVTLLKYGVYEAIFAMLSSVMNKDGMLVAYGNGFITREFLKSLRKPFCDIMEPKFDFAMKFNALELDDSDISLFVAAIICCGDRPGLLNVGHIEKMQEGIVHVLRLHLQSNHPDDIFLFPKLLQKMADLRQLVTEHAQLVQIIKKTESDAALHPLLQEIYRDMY
Chain of human RAR-related Orphan Receptor gamma (RORg), RORC (gene 6097) (P51449 whole entry, looked up, the tested form may be a part): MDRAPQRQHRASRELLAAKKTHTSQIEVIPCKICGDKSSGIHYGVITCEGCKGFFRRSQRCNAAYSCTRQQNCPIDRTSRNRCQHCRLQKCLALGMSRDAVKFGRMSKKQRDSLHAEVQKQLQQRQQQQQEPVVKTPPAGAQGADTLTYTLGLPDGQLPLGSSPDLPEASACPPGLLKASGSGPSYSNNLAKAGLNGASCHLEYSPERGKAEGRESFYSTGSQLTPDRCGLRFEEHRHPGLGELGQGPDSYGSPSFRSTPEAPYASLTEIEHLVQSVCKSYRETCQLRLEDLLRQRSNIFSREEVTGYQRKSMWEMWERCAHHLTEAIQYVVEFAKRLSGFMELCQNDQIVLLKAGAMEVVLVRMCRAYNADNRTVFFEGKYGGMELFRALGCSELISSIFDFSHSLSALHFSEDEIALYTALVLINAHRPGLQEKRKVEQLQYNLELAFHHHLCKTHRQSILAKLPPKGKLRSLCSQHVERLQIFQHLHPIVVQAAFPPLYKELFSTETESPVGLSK

Turning to `CCCCCCCCCCCCCC(=O)OCC`, the outcome in [1], in [2], in [3], in [4], in [5] and in assay [6] was inactive.
`O=C(O)C(F)(F)OC(F)(F)C(F)(F)OC(F)(F)C(F)(F)C(F)(F)C(F)(F)F`: the outcome in assay [7], in assay [8], in [11], in assay [12], in assay [13] and in assay [14] was inactive. The concentration at half-maximal activity (AC50) in [9] is 54.5 µM (active) and 48.8 µM (active); in assay [10] it was 50.4 µM (active) and 55.2 µM (active).
In the case of `CCCCCCOc1ccc(O)cc1`, the molecule was classed as inactive in assay [1], in [2], in assay [4] and in [17]. Further, the half-maximal activity concentration (AC50) in [15] is 27.6 µM (active); in assay [16], 15 µM (active).
As to `CCCCCCCCCCO[C@@H]1O[C@H](CO)[C@@H](O)[C@H](O)[C@H]1O`, the call in assay [1], in assay [2], in assay [15], in assay [16], in [4] and in assay [17] was inactive.
Take `CC(C)(C)c1ccc(S)cc1`: the molecule was classed as inactive in [1], in assay [2], in [15], in assay [16], in assay [5] and in assay [17].
Regarding `CCNC(=S)NCC`, the molecule was classed as inactive in assay [1], in assay [2], in assay [15], in assay [16], in assay [5] and in assay [17].
Take `CCOC(=O)C(=O)OCC`: the molecule was classed as inactive in assay [1], in [2] and in assay [18].
In the case of `OCC=Cc1ccccc1`, the molecule was called inactive in assay [1], in assay [2], in [16], in assay [5] and in assay [6].
On to `c1coc(CNc2ncnc3nc[nH]c23)c1`, for which the outcome in [1], in assay [2], in assay [15], in [18], in assay [5] and in assay [19] was inactive. The molecule was called inactive in [6].
As to `CC(=O)OC(C)(C)C`, the outcome in assay [1], in assay [2], in assay [15], in assay [16], in assay [5] and in assay [19] was inactive. In addition, the molecule was called inactive in assay [17] and in assay [6].
Take `CCCCOCCOCCOCCO`: the outcome in assay [1], in assay [2], in assay [15], in [19], in assay [17] and in [6] was inactive.
With `OCCCO`, the call in assay [1], in assay [2], in assay [16], in [4], in assay [17] and in [6] was inactive.
For `O=S1(=O)CC=CC1`, the molecule was called inactive in assay [1], in [2], in assay [18], in [5] and in assay [19].
In the case of `N#CCCCC(C#N)CCC#N` (stereo unspecified), the outcome in assay [1], in assay [2], in assay [16], in assay [4], in [19] and in assay [17] was inactive. In addition, the molecule was called inactive in [6].
As for `CCCCCCC(C)O` (stereo unspecified), the molecule was classed as inactive in assay [1], in assay [2], in assay [15], in [16], in assay [19] and in assay [17].
As to `CCCCC/C=C\C=C\C(=O)OCC`, the result in assay [1], in assay [2] and in assay [19] was inactive. In addition, the values for the AC50 in [15] and in assay [16] were 28.5 µM (active) and 5.19 µM (active), respectively.
In the case of `COc1ccc(OC)cc1`, the molecule was called inactive in assay [1], in assay [2], in [15] and in assay [5].
Turning to `CCOCC(C)O` (stereo unspecified), the molecule was classed as inactive in assay [1], in assay [2], in [18] and in assay [5].
As to `CC1=CC[C@@H]2C[C@H]1C2(C)C`, the molecule was called inactive in assay [1], in assay [2], in assay [18], in assay [19] and in [6].
For `CCCc1ccc(O)cc1`, the result in assay [1], in assay [2], in assay [15], in assay [16], in assay [5] and in assay [19] was inactive. The result in assay [17] was inactive.
